Reference: the supplement of paper PMC10723795
± gives the standard deviation of the averaged measurements.

tested on: RPE1; assay: nucleolar normality score relative to DMSO (fraction of DMSO control); RPE1 is a non-cancer human cell line; higher = more normal nucleoli (less nucleolar stress)
Method: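 Selected screen hits were validated in hTERT lines (BJ5TA, CHON-002, RPE1) and cancer lines (DLD1, HCT116). Cells were immunostained for nucleolin and UBF and the nucleolar normality score was measured per field of view, with 4 fields per drug. Scores are normalized to each cell line's own DMSO control. Dose and time are not stated for this panel.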

| SMILES | nucleolar normality score |
| --- | --- |
| CC[C@@]1(O)C(=O)OCc2c1cc1n(c2=O)Cc2cc3ccccc3nc2-1 [Camptothecin] | 0.413 ± 0.024 |
